Compound activity: PubChem BioAssay, several laboratories
GRIN3A LBD mod: modulates the human NR3A ligand-binding domain; AID 1259313; Tm shift relative to glycine control, % at 25 µM; 340,000 compounds, 2.5% hits; NR3A LBD differential scanning fluorimetry, Tm shift; 0% = protein alone, 100% = glycine-bound protein;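 active = melting temperature shift of at least 10% of the positive control shift, at one fixed dose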
EBNA-1 inh: blocks EBNA-1 binding to DNA; inhibition, % at 14.8 µM; 300,000 compounds, 0.34% hits; AID 1950; EBNA-1 DNA binding, fluorescence polarization; in the data active = inhibition above about 28%
Rpn11 inh: Rpn11 (human) deubiquitinase inhibition. O00487. human 26S proteasome, Ub4-pepOG fluorescence polarization; 20S core pre-blocked with epoxomicin. inhibition, % at 20 µM. 360,000 compounds, 0.59% hits. AID 588493;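 active = inhibition at 20 µM, scaled to each plate's controls, above about 33%, limit read from the data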
Target sequence (O00487 whole entry, looked up): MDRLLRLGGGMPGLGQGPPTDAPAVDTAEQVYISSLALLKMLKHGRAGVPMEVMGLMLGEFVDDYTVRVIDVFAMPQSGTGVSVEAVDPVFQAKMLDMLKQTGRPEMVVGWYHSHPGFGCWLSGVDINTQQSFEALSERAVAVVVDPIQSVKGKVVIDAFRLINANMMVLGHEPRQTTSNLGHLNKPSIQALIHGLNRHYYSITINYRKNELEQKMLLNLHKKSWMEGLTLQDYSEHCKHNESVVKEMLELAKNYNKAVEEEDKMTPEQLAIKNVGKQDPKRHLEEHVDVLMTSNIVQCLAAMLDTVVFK
TPT1 inhibitor: C. albicans TPT1 enzyme inhibition; AID 1962; 300,000 compounds, 0.81% hits; recombinant caTPT1, FP RNA substrate dephosphorylation; inhibition, % at 5 µM;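 active = inhibition above the mean of all tested compounds plus 3 SD, set per screening campaign, cut at about 24% in these data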;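 note: plate controls were DMSO alone for no effect and ferristatin control at 100 nM for full effect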
ZTA DNA inh: ZTA (EBV) inhibition in EBNA-1 counter-screen; ZTA-DNA binding, fluorescence polarization; AID 2234; P03206; inhibition, % at 11 µM; 320,000 compounds, 0.15% hits; in the data active = inhibition above about 33%
Target sequence (P03206 whole entry, looked up): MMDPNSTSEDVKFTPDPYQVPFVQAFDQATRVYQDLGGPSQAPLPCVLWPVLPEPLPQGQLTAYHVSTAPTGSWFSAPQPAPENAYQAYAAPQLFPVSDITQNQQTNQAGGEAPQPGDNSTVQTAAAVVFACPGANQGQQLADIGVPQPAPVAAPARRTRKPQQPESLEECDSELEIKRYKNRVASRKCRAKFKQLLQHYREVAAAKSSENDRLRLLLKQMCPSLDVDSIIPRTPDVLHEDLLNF
dFosB act: mouse delta FosB homodimer activation; P13346; purified delta FosB, TAMRA-CDK5 oligo fluorescence polarization; percent of positive-control signal above neutral wells; activation, % at 25 µM; 340,000 compounds, 0.99% hits;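 active = mean activation above about 17%, with every replicate also reaching it, limit read from the data, passing the limit was not always enough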
caTPT1 confirm: confirmation of Candida albicans TPT1 inhibitors. shares compounds with TPT1 inhibitor. recombinant caTPT1, fluorescence polarization, RNase T1 coupled. inhibition, % at 5 µM. 2,400 compounds, 74% hits;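 active = inhibition above the primary screen limit, the mean inhibition of all tested compounds plus 3 SD, cut at about 25% in these data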
RNase T1 counter: counter-screen for TPT1 inhibitors: inhibitors of Aspergillus oryzae RNase T1; shares compounds with TPT1 inhibitor; RNase T1 cleavage, fluorescence polarization, 1536-well; inhibition, % at 5 µM; 2,400 compounds, 83% hits;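 active = inhibition above the solvent-only control well mean plus 3 SD, limit set per screening run, cut at about 23% in these data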;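 note: plate controls were DMSO wells with enzyme for no effect and wells without RNase T1 for full effect; inhibitors block cleavage so intact labeled substrate keeps polarization high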
* marks the source's active call; other numbers are inactive results; . = no result shown. The list is not random: actives were taken first. Their share in the collection is about 4.5%.

SMILES	GRIN3A LBD mod	EBNA-1 inh	Rpn11 inh	TPT1 inhibitor	ZTA DNA inh	dFosB act	caTPT1 confirm	RNase T1 counter
CCc1nc2c(OCCC3CCCCC3)cccn2c1N(C)C(=O)c1ccccc1F	.	.	2	.	.	.	.	.
CCOC(=O)C(=O)NN=C(c1ccccc1)c1ccccc1	0	-8	13	-1	16	-5	.	.
COc1ccc(N2CCN(CC(=O)Nc3c(C)cccc3C)CC2)cc1	.	.	1	.	.	.	.	.
O=C(Nc1ccccc1)NC1CCN(Cc2ccccc2)CC1	2	5	-5	30*	-6	-10	2	7
Cc1ccc(-n2nnnc2-c2cnc3ccc(Cl)cc3c2-c2ccccc2)cc1	-3	-6	-6	-1	17	-7	.	.
CC1(C)CCN2CCC(C)(C)c3c(O)ccc1c32	-3	5	-31	48*	-7	-22	36*	50*
CCn1c(=O)c(C(=O)NNS(=O)(=O)c2ccc(NC(=O)OC)cc2)c(O)c2ccccc21	-9	-4	2	0	-3	-5	.	.
COc1cccc(/C=N/NC(=O)c2c(C)nc3ccc(Br)cn23)c1O	-5	4	16	31*	-4	9	43*	46*
O=C(O)C1=C[C@H](c2coc3ccccc3c2=O)C[C@H](OCc2ccc(CO)cc2)O1	-1	2	4	-1	-2	-7	.	.
Cc1ccc(C)c(NC(=S)NCCSc2ccc(Cl)cc2)c1	-5	-8	0	-2	-17	-12	.	.
Cc1ccc(C2NC(=O)c3c(sc4c3CCN(C)C4)N2)s1 (stereo unspecified)	-1	8	.	64*	22	-8	38*	47*
COc1cccc(C(=O)NCC(c2ccco2)N2CCOCC2)c1 (stereo unspecified)	0	-5	-3	2	12	-8	.	.
CCN1C(=O)/C(=C\C=C2/C=CC=CN2CC)SC1=S	-1	1	.	27*	6	25*	36*	55*
CCCNCc1cc(OC)c(OCc2ccccc2)cc1Br	-2	2	1	0	12	-4	.	.
CCCCCC(=O)N1C[C@H](n2cc(-c3ccc(F)cc3)nn2)[C@@H](O)C[C@@H]1c1ccc(OC)cc1	.	.	6	.	.	.	.	.
N#C/C(=C\c1ccc(N2CCOCC2)o1)C(=O)NCC1CCCO1 (stereo unspecified)	-5	1	.	161*	0	-1	168*	164*
CC(/C=N/NC(=O)c1cc(-c2cccn2C)n[nH]1)=C\c1ccccc1	3	1	-5	1	9	-5	.	.
COc1ccccc1N1C(=O)C2C(C(=O)c3ccccc3)=NN(c3ccc(C)cc3)C2C1=O (stereo unspecified)	-1	-17	-62	51*	-4	.	65*	73*
CN(c1cccc(NC(=O)Nc2cccc(Cl)c2)c1)S(C)(=O)=O	-4	-9	3	-9	-3	-11	.	.
Cc1c(C)c2ccc(OCC(=O)Nc3ccccn3)c(C)c2oc1=O	0	6	-4	-2	3	-4	.	.
CC(=O)Nc1ccc(N=Cc2c(O)c(C(=O)Nc3ccccc3)cc3ccccc23)cc1	8	14	.	121*	9	.	109*	107*
CCOc1ccc(C(=O)NCCc2ccc3c(c2)OCCO3)cc1	2	3	7	-3	19	-9	.	.
COc1ccc(S(=O)(=O)N2CCOC23CCN(S(=O)(=O)c2c(C)cc(C)cc2C)CC3)cc1	-4	-2	-2	-2	-10	-11	.	.
CC(C)N1CCc2c(sc(NC(=O)c3ccc(S(=O)(=O)N4CCOCC4)cc3)c2C#N)C1	-1	-2	.	127*	4	-9	156*	147*
O=C(CN1CCCC1c1cccs1)N1CCN(S(=O)(=O)c2cccc(F)c2)CC1 (stereo unspecified)	-1	.	0	.	-16	-1	.	.
SMILES	GRIN3A LBD mod	EBNA-1 inh	Rpn11 inh	TPT1 inhibitor	ZTA DNA inh	dFosB act	caTPT1 confirm	RNase T1 counter
O=C(O)c1ccc(-c2ccc(/C=N/Nc3ccc([N+](=O)[O-])cc3)o2)cc1	10*	-2	.	130*	6	-15	135*	129*
Cc1c(/C=N\NC(=O)C2COc3ccccc3O2)c2ccccc2n1C (stereo unspecified)	-10	-5	-6	51*	10	-10	4	4
CCCCCCc1cc2cc(-c3nnc(-c4ccccc4O)o3)c(=O)oc2cc1O	29*	4	.	121*	-9	-12	114*	113*
CNC(=O)NC(=O)C(C)OC(=O)c1c2c(nc3ccccc13)/C(=C/c1cccs1)CC2 (stereo unspecified)	1	14	.	27*	-18	-10	30*	42*
CSc1nc(-c2ccc(N(C)C)cc2)c(C#N)c(=O)n1C	1	-5	3	31*	0	-10	41*	52*
COCCNC(=O)C1(C)CCCN(CCC(=O)c2ccc(Br)cc2)C1 (stereo unspecified)	.	.	3	.	.	.	.	.
O=C1c2cc(CO)cc(O)c2C(=O)c2c(O[C@@H]3OC(CO)[C@@H](O)[C@@H](O)[C@@H]3O)cccc21 (stereo partly specified)	0	-7	1	-1	-5	2	.	.
CCC1CCCCN1CCCNC(=O)CNC(=O)Cn1ccc2ccccc2c1=O (stereo unspecified)	0	1	-6	37*	-1	-4	7	6
CCCN1CCc2c(sc(NC(=S)NC(=O)c3ccccc3)c2C#N)C1	-24	-1	.	88*	-20	-5	62*	71*
CCOC(=O)C1CCN(CC(=O)Nc2ccc(S(=O)(=O)N3CCC(C)CC3)cc2)CC1	-1	2	6	-4	6	-10	.	.
CCCCCCc1cc2cc(-c3nnc(-c4ccccc4OC)o3)c(=O)oc2cc1O	24*	6	.	97*	4	-7	97*	114*
COc1ccc(C(=O)NC(C(=O)NCC2(N3CCCCC3)CCCCC2)C(C)C)cc1 (stereo unspecified)	0	.	2	.	7	1	.	.
COCCOC(=O)c1cc(C(=O)c2cc(Cl)ccc2O)coc1=N	-1	-1	4	1	0	2	.	.
N#Cc1c(NC(=O)CSc2nnc(-c3ccncc3)n2CC2CCCO2)sc2c1CCCC2 (stereo unspecified)	0	-1	-2	115*	-14	-5	5	7
COc1ccc(Nc2ccc(S(=O)(=O)N3CCCCC3)cc2[N+](=O)[O-])cc1	1	-2	-3	67*	-3	-10	6	9
CCN(CC)c1ccc(N=Cc2ccc(N(CC)CC)cc2O)cc1	0	129*	.	63*	192*	-7	120*	121*
O=C(N/N=C/c1cc(Br)cc(Br)c1O)c1cccc(N2CCCC2=O)c1	6	-4	.	54*	-2	-17	68*	73*
CN(C)c1ccc(CN2CCC(C(=O)NC(c3ccc(Cl)cc3)c3cnccn3)CC2)cc1 (stereo unspecified)	.	.	12	.	.	.	.	.
